PubChem BioAssay (NCATS)
Records with an inconclusive call do not appear. The source made the active and inactive calls. Calls follow the shape of the dose curve; as a rule, active = well fitted curve in the direction sought with a large enough effect; inconclusive = small, poorly fitted or top-dose-only effect, or another doubt; inactive = no such curve, though single readings can be large; an effect the other way counts as inactive or inconclusive.

Columns and labels:
[1] = test system: Zika virus NS2B-NS3 protease (linked construct); test: Primary screen NINDS Rhodamine qHTS for Zika virus inhibitors (AID 1347160); also: nearly all actives have a fitted effect of over 55% in size; as to activity change, negative = inhibition: % is scaled to controls: 0 for no effect and ±100 for the full control effect
In short: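 Each compound, titrated, sat 15 min with 25 nM linked protease before 1.5 microM Rhodamine110 substrate went in. Fluorescence gain over the next 15 min, in pH 8.0 Tris with Tween 20, gave Hill-fitted curves.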

[2] = target: Calcium and integrin-binding protein 1 (Homo sapiens) (UniProt Q99828); test: Primary qHTS for Identification of Calcium Integrin Binding Protein 1 (CIB1) Competitor (AID 1508620);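 also: GST tagged CIB1 binding a fluorescein labelled alphaIIb integrin peptide tracer; top concentration of the series differs between compounds; % is scaled to controls: 0 for no effect and ±100 for the full control effect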
In short: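 Fluorescence polarization competition: CIB1-GST (1 uM final) preincubated with compound 15 min at room temperature, then FITC-labeled alphaIIb peptide (100 nM final) added for another 15 min. Polarization read at Ex 480/Em 540.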

[3] = target: Glutathione peroxidase 1 (Homo sapiens) (UniProt P07203); test: Primary qHTS Assay for Inhibitors of Recombinant Selenoprotein Glutathione Peroxidase 1 (GPX1) (AID 1845191); also: nearly all actives have a fitted effect of over 65% in size
In short: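 GPX1 10 nM, GR 100 nM, GSH 1 mM, NADPH 0.5 mM, CHP 0.5 mM (final). 30-min cpd preincubation, RT. Ex340/Em450 read t=0, t=15 min.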

[4] = target: Phospholipid hydroperoxide glutathione peroxidase GPX4 (Homo sapiens) (UniProt P36969); test: Primary qHTS Assay for Inhibitors of Recombinant Selenoprotein Glutathione Peroxidase 4 (GPX4) (AID 1845192); also: nearly all actives have a fitted effect of over 65% in size; as to activity change, negative = inhibition: % is scaled to controls: 0 for no effect and ±100 for the full control effect
In short: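 qHTS, GR-coupled: GPX4 200 nM + cpd 30 min RT → GSH 1 mM, NADPH 0.5 mM, GR 100 nM → CHP 0.5 mM start; fluor 340/450 at t0 and t15 min; no-enzyme wells as control.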

[5] = target: Luciferin 4-monooxygenase (Photinus pyralis) (UniProt P08659); test: Primary firefly luciferase (FLuc) qHTS assay for identification of artifact compounds. (AID 1845220); settings: outcome: dose series up to 54.1 µM unless noted; also: nearly all actives have a fitted effect of over 60% in size;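 as to activity change, negative = inhibition: plate controls were DMSO vehicle for no effect and no enzyme for full effect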
In short: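 In this counter-screen for luciferase artifacts, test compounds met substrate (10 uM each luciferin and ATP) before 10 nM enzyme started the reaction. Light output was measured 5 min later.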

[6] = Primary fluorescence-based thiol-reactive (MSTI) qHTS assay for identification of artifact compounds. (AID 1845221);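 also: thiol-reactive compounds lower the probe fluorescence signal; nearly all actives have a fitted effect of over 65% in size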
In short: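 One-hour, room-temperature, dark incubation of compound with 4 uM MSTI in PBS (pH 7.4, 2% DMSO) precedes a fluorescence read at 525 nm excitation, 598 nm emission; Hill-equation fitting yields concentration-response values.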

[7] = test system: Nanoluciferase (engineered Oplophorus gracilirostris luciferase); test: Primary Nanoluciferase (NLuc) qHTS assay for identification of artifact compounds. (AID 1845222);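 also: NLuc secreted into diluted conditioned medium of S16 cells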
In short: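 Using secreted nanoluciferase in S16 culture medium (0.22 um filtered, 1:55 dilution), compounds were preincubated 15 min at RT. Signal was generated with Nano-Glo reagent (1:100) over 5 min.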

[8] = Primary redox qHTS assay for identification of artifact compounds. (AID 1845223);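 also: 0% = DMSO and 100% = reference compound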
In short: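 Redox-cycling detection via DTT (250 uM final) oxidation coupled to Amplex Red (25 uM)/HRP (250 mU/mL) in HBSS. 15 min preincubation plus 30 min after DTT, room temperature. Ex/Em 525/598 nm; 4-parameter Hill fit against DMSO and 10 uM DA3003.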

HaCat = test: Cytotoxic Profiling of Annotated Libraries Using Quantitative High-Throughput Screening (AID 1296008); settings: Five cell lines viability, CellTiter-Glo ATP luminescence, 48-72 h; max response: stronger effect = lower value; also: nearly all actives have a fitted effect of over 60% in size; as to max response: % is scaled to controls: 0 for no effect and ±100 for the full control effect
In short: (§1)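 Compounds were pin-transferred onto cells and incubated 48 or 72 hr at 37 degree Celsius, 95% humidity. CellTiter-Glo was added, plates sat 10 min at room temperature, then ATP-coupled luminescence was imaged as the viability read-out.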

NIH3T3 = test: as above; settings: Five cell lines viability, CellTiter-Glo ATP luminescence, 48-72 h; max response: stronger effect = lower value
In short: as §1

C33A = test: Primary qHTS to identify gynecologic anti-cancer compounds using libraries of approved drugs and bioactive compounds (AID 1345084); settings: Gynecologic cancer cell panel viability, ATPlite luminescence, 48 h; series mostly up to 57.5 µM; also: % is scaled to controls: 0 for no effect and ±100 for the full control effect; nearly all actives have a fitted effect of over 55% in size
In short: (§2)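 In this quantitative HTS, cell killing is estimated from loss of ATP-dependent luciferase light. Cells see five compound concentrations over a 48 h exposure.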

CAOV3 = test: as above; settings: Gynecologic cancer cell panel viability, ATPlite luminescence, 48 h; series mostly up to 57.5 µM
In short: as §2

CASKI = test: as above; settings: Gynecologic cancer cell panel viability, ATPlite luminescence, 48 h; series mostly up to 57.5 µM
In short: as §2

Es-2 = test: as above; settings: Gynecologic cancer cell panel viability, ATPlite luminescence, 48 h; series mostly up to 57.5 µM
In short: as §2

Hek293T = test: as above; settings: Gynecologic cancer cell panel viability, ATPlite luminescence, 48 h, control line for the selectivity index; series mostly up to 57.5 µM
In short: as §2

JEG-3 = test: as above; settings: Gynecologic cancer cell panel viability, ATPlite luminescence, 48 h; series mostly up to 57.5 µM
In short: as §2

OV90 = test: as above; settings: Gynecologic cancer cell panel viability, ATPlite luminescence, 48 h; series mostly up to 57.5 µM
In short: as §2

PA-1 = test: as above; settings: Gynecologic cancer cell panel viability, ATPlite luminescence, 48 h; series mostly up to 57.5 µM
In short: as §2

Tov-21-G = test: as above; settings: Gynecologic cancer cell panel viability, ATPlite luminescence, 48 h; series mostly up to 57.5 µM
In short: as §2

Tov112D = test: as above; settings: Gynecologic cancer cell panel viability, ATPlite luminescence, 48 h; series mostly up to 57.5 µM
In short: as §2

Sequence of Phospholipid hydroperoxide glutathione peroxidase GPX4 (Homo sapiens) (P36969 whole entry, looked up): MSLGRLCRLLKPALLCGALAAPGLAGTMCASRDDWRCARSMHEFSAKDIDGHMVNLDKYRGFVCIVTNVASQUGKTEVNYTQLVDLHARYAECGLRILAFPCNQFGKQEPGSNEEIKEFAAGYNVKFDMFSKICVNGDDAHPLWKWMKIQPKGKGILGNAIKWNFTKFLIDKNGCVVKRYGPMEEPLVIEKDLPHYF
Sequence of Calcium and integrin-binding protein 1 (Homo sapiens) (Q99828 whole entry, looked up): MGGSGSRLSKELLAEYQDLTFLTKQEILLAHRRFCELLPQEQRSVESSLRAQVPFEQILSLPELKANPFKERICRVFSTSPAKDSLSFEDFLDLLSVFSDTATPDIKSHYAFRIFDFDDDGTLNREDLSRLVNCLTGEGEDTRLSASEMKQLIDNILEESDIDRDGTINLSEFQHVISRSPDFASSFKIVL
Sequence of Glutathione peroxidase 1 (Homo sapiens) (P07203 whole entry, looked up): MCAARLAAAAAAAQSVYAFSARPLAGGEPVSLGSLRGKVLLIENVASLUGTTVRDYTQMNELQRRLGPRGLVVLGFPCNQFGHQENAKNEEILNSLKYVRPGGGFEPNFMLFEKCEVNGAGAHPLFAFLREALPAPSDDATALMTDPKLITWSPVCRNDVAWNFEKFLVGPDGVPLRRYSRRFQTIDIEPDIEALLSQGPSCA

CC12Cc3cn[nH]c3C=C1CCC1C2CCC2(C)C1CCC2(C)O (stereo not drawn)
inactive: Potency [1] | Potency [2] | Potency [3] | Potency [4] | outcome [5] | Potency [6] | Potency [7] | Potency [8] | max response (HaCat) -0.609% | max response (NIH3T3) -0.979% | Potency (C33A) | Potency (CAOV3) | Potency (CASKI) | Potency (Es-2) | Potency (Hek293T) | Potency (JEG-3) | Potency (OV90) | Potency (PA-1) | Potency (Tov-21-G) | Potency (Tov112D)

CN1C(=O)C(Cc2ccc3ccccc3c2)N=C(c2ccc(O)cc2)c2cc(Cl)ccc21 (stereo not drawn)
inactive: Potency [2] | Potency [3] | Potency [4] | outcome [5] | Potency [6] | Potency [7] | Potency [8] | outcome (HaCat) | max response (NIH3T3) -0.878% | Potency (C33A) | Potency (CAOV3) | Potency (CASKI) | Potency (Es-2) | Potency (Hek293T) | Potency (JEG-3) | Potency (OV90) | Potency (PA-1) | Potency (Tov-21-G) | Potency (Tov112D)

CC(=O)C1CCC2C3CCC4C[C@@H](O)CCC4(C)C3CCC12C (stereo partly drawn)
inactive: Potency [2] | Potency [3] | Potency [4] | outcome [5] | Potency [6] | Potency [7] | Potency [8] | max response (HaCat) -9.42% | outcome (NIH3T3) | Potency (C33A) | Potency (CAOV3) | Potency (CASKI) | Potency (Es-2) | Potency (Hek293T) | Potency (JEG-3) | Potency (OV90) | Potency (PA-1) | Potency (Tov-21-G) | Potency (Tov112D)

C=C[C@H]1CN2CCC1C[C@H]2[C@H](O)c1ccnc2ccccc12 (stereo partly drawn)
inactive: Potency [1] | Potency [2] | Potency [4] | outcome [5] | Potency [6] | Potency [7] | Potency [8] | max response (HaCat) -26.7% | max response (NIH3T3) -5.71% | Potency (C33A) | Potency (CAOV3) | Potency (CASKI) | Potency (Es-2) | Potency (Hek293T) | Potency (JEG-3) | Potency (OV90) | Potency (PA-1) | Potency (Tov-21-G) | Potency (Tov112D)

CCCCCn1cc(C(=O)c2cccc3ccccc23)c2ccccc21
inactive: Potency [1] | Potency [2] | Potency [3] | Potency [4] | outcome [5] | Potency [6] | Potency [7] | Potency [8] | max response (HaCat) -4.01% | max response (NIH3T3) 4.48% | Potency (C33A) | Potency (CAOV3) | Potency (CASKI) | Potency (Es-2) | Potency (Hek293T) | Potency (JEG-3) | Potency (OV90) | Potency (PA-1) | Potency (Tov-21-G) | Potency (Tov112D)

C[C@H]1CC[C@@H]2[C@@H](C)[C@H]3[C@H](C[C@H]4[C@@H]5CC=C6CC(O[C@@H]7O[C@H](CO)[C@@H](O)[C@H](O[C@@H]8O[C@H](CO)[C@@H](O)[C@H](O)[C@H]8O)[C@@H]7O[C@@H]7O[C@@H](C)[C@H](O)[C@@H](O)[C@H]7O)CC[C@]6(C)[C@H]5CC[C@]34C)N2C1 (stereo partly drawn)
inactive: Potency [1] | Potency [2] | Potency [3] | Potency [4] | outcome [5] inactive [at 11.6 µM] | activity change, negative = thiol reactive [6] 134% [at 11.5 µM] | activity, negative = inhibition [7] -0.992% [at 11.6 µM] | max response (HaCat) -13.1% | outcome (NIH3T3) | activity change, negative = cytotoxicity (C33A) -12.6% [at 11.6 µM] | activity change, negative = cytotoxicity (CAOV3) 17.5% [at 11.6 µM] | activity change, negative = cytotoxicity (CASKI) 0.984% [at 11.6 µM] | activity change, negative = cytotoxicity (Es-2) -2.66% [at 11.6 µM] | activity change, negative = cytotoxicity (Hek293T) 11.3% [at 11.6 µM] | activity change, negative = cytotoxicity (JEG-3) -0.31% [at 11.6 µM] | activity change, negative = cytotoxicity (OV90) -5.29% [at 11.6 µM] | activity change, negative = cytotoxicity (PA-1) 7.63% [at 11.6 µM] | activity change, negative = cytotoxicity (Tov-21-G) -1.56% [at 11.6 µM] | activity change, negative = cytotoxicity (Tov112D) 5.33% [at 11.6 µM]

C/C=C(\C)C(=O)OC1C2C3(C)CCC(OC4CC(OC)C(OC5OC(C)C(O)C(OC)C5O)C(C)O4)CC3CCC23OC32CCC(C(C)=O)C2(C)C1OC(=O)/C(C)=C/C (stereo not drawn)
inactive: Potency [1] | Potency [2] | Potency [3] | Potency [4] | activity change, negative = inhibition [5] 0.886% [at 11.6 µM] | activity, negative = inhibition [7] 2.09% [at 11.6 µM] | redox activity (% of DA3003) [8] 18.3% [at 11.5 µM] | outcome (HaCat) | max response (NIH3T3) -16.5% | activity change, negative = cytotoxicity (C33A) 10.6% [at 11.6 µM] | activity change, negative = cytotoxicity (CAOV3) 0.328% [at 11.6 µM] | activity change, negative = cytotoxicity (CASKI) -3.16% [at 11.6 µM] | activity change, negative = cytotoxicity (Es-2) -0.14% [at 11.6 µM] | activity change, negative = cytotoxicity (Hek293T) 2.72% [at 11.6 µM] | activity change, negative = cytotoxicity (JEG-3) 7.67% [at 11.6 µM] | activity change, negative = cytotoxicity (OV90) 2.67% [at 11.6 µM] | activity change, negative = cytotoxicity (PA-1) 2.59% [at 11.6 µM] | activity change, negative = cytotoxicity (Tov-21-G) -0.804% [at 11.6 µM] | activity change, negative = cytotoxicity (Tov112D) -1.3% [at 11.6 µM]

CN1C(=O)N(c2ccc(C#N)c(C(F)(F)F)c2)C(=O)[C@@]1(CO)c1ccccc1
inactive: Potency [1] | Potency [2] | Potency [3] | Potency [4] | outcome [5] | Potency [6] | Potency [7] | Potency [8] | max response (HaCat) 0.274% | max response (NIH3T3) 4.41% | Potency (C33A) | Potency (CAOV3) | Potency (CASKI) | Potency (Es-2) | Potency (Hek293T) | Potency (JEG-3) | Potency (OV90) | Potency (PA-1) | Potency (Tov-21-G) | Potency (Tov112D)

COC(=O)[C@@]1(C)C(=O)C=C[C@]2(C)c3c(O)cc(C(C)C)cc3[C@H](O)[C@@H](OC(C)=O)C12 (stereo partly drawn)
inactive: Potency [1] | Potency [2] | Potency [4] | outcome [5] inactive [at 25.7 µM] | Potency [6] | Potency [7] | Potency [8] | outcome (HaCat) | max response (NIH3T3) -1.38% | Potency (C33A) | Potency (CAOV3) | Potency (CASKI) | Potency (Es-2) | Potency (Hek293T) | Potency (JEG-3) | Potency (OV90) | Potency (PA-1) | Potency (Tov-21-G) | Potency (Tov112D)

C=C1CC[C@H]2[C@@H](/C=C(\C)C(=O)[C@@]3(OC(C)=O)C[C@H](C)[C@H](OC(=O)c4ccccc4)[C@@H]3[C@H]1OC(C)=O)C2(C)C
inactive: Potency [1] | Potency [2] | Potency [3] | Potency [4] | outcome [5] | Potency [6] | Potency [7] | Potency [8] | max response (HaCat) -1.11% | max response (NIH3T3) -4.22% | Potency (C33A) | Potency (CAOV3) | Potency (CASKI) | Potency (Es-2) | Potency (Hek293T) | Potency (JEG-3) | Potency (OV90) | Potency (PA-1) | Potency (Tov-21-G) | Potency (Tov112D)

C[C@]12CC[C@@H](O)C[C@@H]1CC[C@@H]1[C@@H]2CC[C@]2(C)C(=O)[C@@H](Br)C[C@@H]12
inactive: Potency [1] | Potency [2] | Potency [3] | Potency [4] | outcome [5] | Potency [6] | Potency [7] | Potency [8] | outcome (HaCat) | Potency (C33A) | Potency (CAOV3) | Potency (CASKI) | Potency (Es-2) | Potency (Hek293T) | Potency (JEG-3) | Potency (OV90) | Potency (PA-1) | Potency (Tov-21-G) | Potency (Tov112D)
